Experimental data published in the supplement of paper PMC11732987, “Enantioselective OTUD7B fragment discovery through chemoproteomics screening and high-throughput optimisation” (Communications Chemistry, 2025).

Key:
Assay in all cases: log2 ratio of Biotin-Ahx-Ub-VS probe labelling (fragment/DMSO); higher = less target engagement (more negative = stronger competition), active = hit call of the paper (q ≤ 0.05, log2 ratio ≤ -1)
Conditions in all cases: compound concentration: 200 uM; treatment time: 3 h
[1] = target: T1, USP42 (UniProt Q9H9J4)
T1 sequence (whole entry): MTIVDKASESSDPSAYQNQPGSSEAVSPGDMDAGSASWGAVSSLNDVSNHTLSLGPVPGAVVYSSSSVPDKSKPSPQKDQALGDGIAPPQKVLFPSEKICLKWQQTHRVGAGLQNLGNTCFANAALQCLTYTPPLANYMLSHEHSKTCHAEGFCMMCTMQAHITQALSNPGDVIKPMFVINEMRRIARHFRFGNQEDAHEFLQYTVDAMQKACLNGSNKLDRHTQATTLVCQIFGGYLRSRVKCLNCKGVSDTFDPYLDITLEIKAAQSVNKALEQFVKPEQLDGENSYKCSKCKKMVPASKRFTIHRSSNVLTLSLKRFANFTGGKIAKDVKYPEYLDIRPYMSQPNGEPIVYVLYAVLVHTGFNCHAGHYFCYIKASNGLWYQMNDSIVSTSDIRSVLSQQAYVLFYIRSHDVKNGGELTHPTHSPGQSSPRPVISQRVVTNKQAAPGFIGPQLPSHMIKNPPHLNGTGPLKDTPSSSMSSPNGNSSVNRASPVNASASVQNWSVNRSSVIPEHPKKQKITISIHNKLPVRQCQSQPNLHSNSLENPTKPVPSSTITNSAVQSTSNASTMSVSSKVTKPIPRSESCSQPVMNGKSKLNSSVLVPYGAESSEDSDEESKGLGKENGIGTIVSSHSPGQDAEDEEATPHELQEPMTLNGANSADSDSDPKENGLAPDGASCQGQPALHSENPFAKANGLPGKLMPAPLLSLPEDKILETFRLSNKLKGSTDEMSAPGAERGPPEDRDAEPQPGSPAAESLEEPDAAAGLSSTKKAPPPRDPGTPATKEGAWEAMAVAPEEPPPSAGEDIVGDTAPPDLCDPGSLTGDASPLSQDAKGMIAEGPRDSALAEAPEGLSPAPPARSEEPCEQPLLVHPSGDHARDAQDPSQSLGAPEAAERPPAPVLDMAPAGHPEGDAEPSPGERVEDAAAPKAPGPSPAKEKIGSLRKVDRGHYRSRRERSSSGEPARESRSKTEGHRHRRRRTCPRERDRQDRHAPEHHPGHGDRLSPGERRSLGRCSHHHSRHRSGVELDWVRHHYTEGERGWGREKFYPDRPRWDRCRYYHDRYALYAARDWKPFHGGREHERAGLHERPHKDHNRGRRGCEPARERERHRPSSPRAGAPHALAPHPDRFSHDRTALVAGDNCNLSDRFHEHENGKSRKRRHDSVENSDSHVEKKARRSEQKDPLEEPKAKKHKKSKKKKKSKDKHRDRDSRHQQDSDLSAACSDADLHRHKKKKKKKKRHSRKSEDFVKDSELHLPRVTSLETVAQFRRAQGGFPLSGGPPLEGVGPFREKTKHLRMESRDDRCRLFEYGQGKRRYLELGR
Procedure, shortened: (§1)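 In triplicate, 495 µg of HEK293T lysate per sample was incubated with fragment at 200 µM or vehicle for 3 h. Biotin-Ahx-Ub-VS was then added to 0.5 µM final for 1 h, and labelled DUBs were captured with NeutrAvidin, digested with LysC and trypsin, and measured by diaPASEF LC-MS/MS. Data are average log2 fragment/vehicle ratios by unpaired t-test from global-median-normalised Spectronaut label-free quantities, restricted to proteins with ≥2 unique peptides.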

[2] = target: USP46 (UniProt P62068)
Chain of USP46 (P62068 whole entry): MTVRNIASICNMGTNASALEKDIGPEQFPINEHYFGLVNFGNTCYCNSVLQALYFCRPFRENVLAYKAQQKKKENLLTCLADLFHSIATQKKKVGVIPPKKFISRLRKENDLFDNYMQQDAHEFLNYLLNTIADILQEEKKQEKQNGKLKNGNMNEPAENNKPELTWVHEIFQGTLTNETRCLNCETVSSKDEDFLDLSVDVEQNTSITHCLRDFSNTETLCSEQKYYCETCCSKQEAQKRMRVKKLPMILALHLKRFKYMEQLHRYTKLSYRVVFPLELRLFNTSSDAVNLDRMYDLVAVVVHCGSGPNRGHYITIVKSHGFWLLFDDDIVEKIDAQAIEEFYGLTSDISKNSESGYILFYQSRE
Procedure, shortened: as §1

[3] = target: T2, USP47 (UniProt Q96K76)
T2 sequence (whole entry): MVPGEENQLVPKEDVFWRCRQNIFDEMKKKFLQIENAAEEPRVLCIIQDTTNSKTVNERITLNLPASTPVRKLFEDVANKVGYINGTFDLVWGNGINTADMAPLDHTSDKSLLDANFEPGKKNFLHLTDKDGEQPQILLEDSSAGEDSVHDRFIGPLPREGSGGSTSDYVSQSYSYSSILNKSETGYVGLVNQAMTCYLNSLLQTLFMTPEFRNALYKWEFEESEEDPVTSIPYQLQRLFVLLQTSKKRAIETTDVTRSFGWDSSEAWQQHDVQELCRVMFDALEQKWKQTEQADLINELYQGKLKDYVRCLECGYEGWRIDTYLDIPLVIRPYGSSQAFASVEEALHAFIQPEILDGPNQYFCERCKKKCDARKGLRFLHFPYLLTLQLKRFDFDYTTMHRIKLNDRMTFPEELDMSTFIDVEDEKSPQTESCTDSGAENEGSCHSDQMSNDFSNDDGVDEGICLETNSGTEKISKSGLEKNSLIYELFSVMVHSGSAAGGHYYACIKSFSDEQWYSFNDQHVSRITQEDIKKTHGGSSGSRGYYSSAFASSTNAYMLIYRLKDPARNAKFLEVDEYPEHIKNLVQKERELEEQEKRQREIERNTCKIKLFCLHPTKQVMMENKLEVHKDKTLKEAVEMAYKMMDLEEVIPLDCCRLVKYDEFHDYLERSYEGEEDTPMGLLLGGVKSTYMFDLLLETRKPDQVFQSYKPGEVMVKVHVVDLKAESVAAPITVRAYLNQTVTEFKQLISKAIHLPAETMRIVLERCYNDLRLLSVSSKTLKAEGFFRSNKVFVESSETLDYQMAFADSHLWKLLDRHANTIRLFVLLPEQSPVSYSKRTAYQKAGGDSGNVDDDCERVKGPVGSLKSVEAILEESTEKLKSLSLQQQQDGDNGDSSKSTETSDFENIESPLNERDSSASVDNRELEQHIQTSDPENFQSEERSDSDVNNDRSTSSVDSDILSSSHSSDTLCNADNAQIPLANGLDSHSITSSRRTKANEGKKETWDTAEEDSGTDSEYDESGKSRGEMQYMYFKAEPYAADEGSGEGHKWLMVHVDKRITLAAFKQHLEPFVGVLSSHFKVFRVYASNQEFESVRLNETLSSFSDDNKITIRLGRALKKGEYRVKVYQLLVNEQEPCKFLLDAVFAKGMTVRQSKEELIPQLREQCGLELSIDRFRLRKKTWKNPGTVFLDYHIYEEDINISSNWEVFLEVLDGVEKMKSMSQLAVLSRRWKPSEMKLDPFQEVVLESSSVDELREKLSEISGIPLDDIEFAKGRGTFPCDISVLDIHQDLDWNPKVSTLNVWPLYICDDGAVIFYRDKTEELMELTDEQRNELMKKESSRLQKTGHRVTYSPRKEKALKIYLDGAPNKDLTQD
Procedure, shortened: as §1

[4] = target: T3, USP48 (UniProt Q86UV5)
T3 sequence (whole entry): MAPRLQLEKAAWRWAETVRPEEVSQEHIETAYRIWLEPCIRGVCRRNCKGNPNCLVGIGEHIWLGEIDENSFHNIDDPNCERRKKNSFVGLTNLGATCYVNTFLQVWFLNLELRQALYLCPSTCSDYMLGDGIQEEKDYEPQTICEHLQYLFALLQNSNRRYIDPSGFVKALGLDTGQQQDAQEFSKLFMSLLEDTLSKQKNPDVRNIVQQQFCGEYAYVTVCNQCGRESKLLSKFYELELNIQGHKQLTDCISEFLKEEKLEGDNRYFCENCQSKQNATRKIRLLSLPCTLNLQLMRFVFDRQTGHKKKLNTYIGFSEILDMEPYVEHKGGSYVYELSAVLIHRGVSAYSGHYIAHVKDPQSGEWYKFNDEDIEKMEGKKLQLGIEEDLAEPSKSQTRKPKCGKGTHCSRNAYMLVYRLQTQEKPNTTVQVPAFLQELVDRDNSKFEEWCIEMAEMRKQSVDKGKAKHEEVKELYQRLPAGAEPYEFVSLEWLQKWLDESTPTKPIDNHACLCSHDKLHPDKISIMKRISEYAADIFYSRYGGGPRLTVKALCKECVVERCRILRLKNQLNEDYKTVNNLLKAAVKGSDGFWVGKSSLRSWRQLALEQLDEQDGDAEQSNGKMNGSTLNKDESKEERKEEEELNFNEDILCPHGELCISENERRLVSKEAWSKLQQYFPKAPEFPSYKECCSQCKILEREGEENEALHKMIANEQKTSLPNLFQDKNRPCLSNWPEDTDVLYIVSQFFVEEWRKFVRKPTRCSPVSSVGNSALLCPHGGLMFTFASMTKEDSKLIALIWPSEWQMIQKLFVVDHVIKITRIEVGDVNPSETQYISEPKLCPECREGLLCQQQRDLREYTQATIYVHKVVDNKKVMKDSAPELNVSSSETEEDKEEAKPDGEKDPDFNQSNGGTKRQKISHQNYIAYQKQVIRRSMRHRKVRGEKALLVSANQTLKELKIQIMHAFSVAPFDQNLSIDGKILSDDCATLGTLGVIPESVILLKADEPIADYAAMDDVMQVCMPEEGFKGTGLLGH
Procedure, shortened: as §1

[5] = target: T4, USP5 (UniProt P45974)
T4 sequence (whole entry): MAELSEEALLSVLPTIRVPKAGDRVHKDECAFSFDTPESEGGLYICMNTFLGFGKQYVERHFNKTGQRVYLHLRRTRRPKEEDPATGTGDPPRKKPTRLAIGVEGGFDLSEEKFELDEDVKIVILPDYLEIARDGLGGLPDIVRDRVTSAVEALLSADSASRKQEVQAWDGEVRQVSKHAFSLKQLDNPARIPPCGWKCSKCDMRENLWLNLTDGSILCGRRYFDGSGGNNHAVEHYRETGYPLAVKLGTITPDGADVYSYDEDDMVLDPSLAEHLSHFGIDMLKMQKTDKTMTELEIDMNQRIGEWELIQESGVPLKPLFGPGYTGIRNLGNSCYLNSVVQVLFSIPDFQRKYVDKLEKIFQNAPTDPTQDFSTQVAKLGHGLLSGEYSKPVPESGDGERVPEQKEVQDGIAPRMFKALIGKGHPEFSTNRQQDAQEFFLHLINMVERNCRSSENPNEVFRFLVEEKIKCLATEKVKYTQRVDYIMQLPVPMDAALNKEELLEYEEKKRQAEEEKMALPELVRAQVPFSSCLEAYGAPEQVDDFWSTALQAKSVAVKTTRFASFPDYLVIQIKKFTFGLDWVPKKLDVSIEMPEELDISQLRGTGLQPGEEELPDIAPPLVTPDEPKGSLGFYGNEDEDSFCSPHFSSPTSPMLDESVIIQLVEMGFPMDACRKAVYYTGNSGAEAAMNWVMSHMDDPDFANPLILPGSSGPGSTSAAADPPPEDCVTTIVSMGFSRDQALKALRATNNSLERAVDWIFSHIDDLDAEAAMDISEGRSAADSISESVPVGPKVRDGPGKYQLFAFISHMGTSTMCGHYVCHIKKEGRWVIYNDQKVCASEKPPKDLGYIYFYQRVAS
Procedure, shortened: as §1

[6] = target: USP54 (UniProt Q70EL1)
Chain of USP54 (Q70EL1 whole entry): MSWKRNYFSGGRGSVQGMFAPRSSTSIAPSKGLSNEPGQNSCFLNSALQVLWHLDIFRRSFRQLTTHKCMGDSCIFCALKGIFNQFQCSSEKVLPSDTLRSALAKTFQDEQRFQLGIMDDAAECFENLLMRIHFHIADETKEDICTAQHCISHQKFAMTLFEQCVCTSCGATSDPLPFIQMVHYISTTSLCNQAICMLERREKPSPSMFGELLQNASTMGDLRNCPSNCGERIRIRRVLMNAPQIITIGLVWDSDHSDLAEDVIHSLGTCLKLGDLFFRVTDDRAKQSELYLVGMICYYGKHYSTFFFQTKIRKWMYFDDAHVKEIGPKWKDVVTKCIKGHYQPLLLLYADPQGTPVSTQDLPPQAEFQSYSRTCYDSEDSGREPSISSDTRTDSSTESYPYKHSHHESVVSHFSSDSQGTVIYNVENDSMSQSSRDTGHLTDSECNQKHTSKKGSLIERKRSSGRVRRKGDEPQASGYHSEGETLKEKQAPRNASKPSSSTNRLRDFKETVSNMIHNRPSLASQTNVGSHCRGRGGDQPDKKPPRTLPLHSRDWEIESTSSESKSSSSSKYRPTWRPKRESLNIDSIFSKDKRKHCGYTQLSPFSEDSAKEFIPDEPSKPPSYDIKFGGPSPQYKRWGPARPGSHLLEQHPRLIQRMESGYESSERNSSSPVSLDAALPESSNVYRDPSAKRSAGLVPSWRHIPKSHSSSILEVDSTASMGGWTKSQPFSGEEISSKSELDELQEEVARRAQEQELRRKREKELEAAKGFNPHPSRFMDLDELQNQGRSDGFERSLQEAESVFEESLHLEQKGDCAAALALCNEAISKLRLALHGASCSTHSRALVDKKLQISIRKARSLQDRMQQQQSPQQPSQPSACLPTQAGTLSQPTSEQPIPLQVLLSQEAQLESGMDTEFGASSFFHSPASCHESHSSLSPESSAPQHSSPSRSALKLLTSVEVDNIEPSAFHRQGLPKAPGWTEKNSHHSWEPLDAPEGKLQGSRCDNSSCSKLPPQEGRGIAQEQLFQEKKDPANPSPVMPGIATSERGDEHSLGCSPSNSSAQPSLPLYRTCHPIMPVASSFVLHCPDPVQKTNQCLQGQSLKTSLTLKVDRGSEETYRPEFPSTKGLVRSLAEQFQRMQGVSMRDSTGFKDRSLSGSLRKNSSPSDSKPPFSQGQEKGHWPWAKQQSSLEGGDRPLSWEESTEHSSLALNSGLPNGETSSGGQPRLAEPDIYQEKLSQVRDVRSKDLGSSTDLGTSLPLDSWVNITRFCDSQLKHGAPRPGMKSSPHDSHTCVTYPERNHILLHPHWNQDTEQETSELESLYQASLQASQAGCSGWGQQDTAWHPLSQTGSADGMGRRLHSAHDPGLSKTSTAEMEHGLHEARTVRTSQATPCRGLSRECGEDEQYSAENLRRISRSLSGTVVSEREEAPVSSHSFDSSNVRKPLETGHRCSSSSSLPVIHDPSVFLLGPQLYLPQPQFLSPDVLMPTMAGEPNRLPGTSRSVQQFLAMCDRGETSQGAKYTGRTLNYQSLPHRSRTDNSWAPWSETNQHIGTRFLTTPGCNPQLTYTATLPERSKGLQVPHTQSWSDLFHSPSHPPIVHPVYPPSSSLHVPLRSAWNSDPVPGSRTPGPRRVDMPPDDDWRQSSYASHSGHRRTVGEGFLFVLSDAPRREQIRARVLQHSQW
Procedure, shortened: as §1

[7] = target: USP7 (UniProt Q93009)
Chain of USP7 (Q93009 whole entry, looked up): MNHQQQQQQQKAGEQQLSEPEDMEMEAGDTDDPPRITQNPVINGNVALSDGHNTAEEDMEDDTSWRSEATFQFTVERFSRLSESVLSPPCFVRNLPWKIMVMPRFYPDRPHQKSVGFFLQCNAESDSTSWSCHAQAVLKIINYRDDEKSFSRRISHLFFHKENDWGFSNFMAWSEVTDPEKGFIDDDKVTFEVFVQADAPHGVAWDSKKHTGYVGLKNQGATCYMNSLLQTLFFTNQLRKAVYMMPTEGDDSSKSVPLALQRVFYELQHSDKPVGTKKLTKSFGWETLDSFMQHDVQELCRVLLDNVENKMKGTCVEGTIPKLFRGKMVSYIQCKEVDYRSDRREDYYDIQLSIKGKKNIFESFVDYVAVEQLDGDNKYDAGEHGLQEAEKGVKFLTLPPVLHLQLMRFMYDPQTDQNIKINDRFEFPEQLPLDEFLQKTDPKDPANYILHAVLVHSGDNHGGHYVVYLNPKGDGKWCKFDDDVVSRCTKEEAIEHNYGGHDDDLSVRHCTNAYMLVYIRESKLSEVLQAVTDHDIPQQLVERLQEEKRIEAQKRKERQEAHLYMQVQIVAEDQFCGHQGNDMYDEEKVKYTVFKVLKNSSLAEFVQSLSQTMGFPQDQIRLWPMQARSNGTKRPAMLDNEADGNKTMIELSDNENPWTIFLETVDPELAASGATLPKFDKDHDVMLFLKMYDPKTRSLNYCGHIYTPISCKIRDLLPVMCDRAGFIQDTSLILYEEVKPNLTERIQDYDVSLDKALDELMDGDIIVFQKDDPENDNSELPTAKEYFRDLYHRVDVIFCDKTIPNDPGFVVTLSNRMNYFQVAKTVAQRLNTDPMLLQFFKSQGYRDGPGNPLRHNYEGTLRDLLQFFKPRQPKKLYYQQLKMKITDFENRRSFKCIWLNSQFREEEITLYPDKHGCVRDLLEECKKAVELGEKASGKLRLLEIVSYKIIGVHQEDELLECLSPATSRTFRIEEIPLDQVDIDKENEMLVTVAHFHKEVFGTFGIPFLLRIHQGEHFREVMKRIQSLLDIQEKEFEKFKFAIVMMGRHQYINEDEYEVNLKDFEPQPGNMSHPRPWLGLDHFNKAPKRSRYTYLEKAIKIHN
Procedure, shortened: as §1

[8] = target: T5, USP8 (UniProt P40818)
T5 sequence (whole entry): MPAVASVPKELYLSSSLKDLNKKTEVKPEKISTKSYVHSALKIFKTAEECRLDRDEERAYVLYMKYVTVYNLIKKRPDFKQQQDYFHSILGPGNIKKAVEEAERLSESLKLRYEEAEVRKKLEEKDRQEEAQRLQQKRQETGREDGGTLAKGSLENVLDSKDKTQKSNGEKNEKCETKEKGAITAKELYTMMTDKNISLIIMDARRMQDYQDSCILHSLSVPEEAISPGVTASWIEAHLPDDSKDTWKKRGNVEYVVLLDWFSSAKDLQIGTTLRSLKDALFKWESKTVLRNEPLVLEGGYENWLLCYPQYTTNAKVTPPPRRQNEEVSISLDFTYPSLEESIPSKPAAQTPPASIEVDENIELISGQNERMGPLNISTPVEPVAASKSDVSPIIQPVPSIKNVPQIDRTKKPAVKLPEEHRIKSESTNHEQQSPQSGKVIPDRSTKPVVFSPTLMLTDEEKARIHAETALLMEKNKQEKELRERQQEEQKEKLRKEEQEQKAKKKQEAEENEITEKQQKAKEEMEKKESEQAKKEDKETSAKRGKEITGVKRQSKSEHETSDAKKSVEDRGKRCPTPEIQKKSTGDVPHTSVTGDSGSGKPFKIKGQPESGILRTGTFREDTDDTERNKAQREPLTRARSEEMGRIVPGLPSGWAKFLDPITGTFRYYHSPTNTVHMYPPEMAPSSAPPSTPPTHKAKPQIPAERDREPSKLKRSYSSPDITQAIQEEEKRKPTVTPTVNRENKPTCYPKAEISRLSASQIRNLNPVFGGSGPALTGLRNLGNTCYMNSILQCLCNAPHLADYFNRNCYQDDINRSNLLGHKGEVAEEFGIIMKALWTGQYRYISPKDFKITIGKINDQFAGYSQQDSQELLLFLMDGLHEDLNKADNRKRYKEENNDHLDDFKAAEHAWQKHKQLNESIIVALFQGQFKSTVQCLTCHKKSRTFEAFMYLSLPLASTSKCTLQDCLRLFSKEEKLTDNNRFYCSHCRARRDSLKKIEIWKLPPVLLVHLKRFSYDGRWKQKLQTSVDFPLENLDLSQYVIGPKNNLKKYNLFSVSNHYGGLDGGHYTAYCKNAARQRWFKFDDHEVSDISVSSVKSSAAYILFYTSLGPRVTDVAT
Procedure, shortened: as §1

Measured: log2 ratio of Biotin-Ahx-Ub-VS probe labelling

Cc1cc(CC(C)NC(=O)CCl)n[nH]1 (stereo not drawn)
inactive: [1] -0.515 | [2] -0.086 | [3] 0.219 | [4] -0.0294 | [5] -0.0909 | [6] -0.195 | [7] -0.0248 | [8] -0.57
